The source of these data is PMC4336329 (PLoS ONE, 2015).

The whole screen tested about 310,000 compounds, of which about 14,000 (4.5%) showed an effect of 50% or more. Effects have a minus sign here. This excerpt belongs to a sample that is enriched for strong results.
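Note: peak tail current of the secondary pulse compared with the same well before compound.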

In this test the target is human ether-à-go-go-related gene (hERG) potassium channel (human, UniProt Q12809). In words: primary screen, population patch clamp on CHO cells stably expressing hERG; higher = less effect of the substance.
Chain of human ether-à-go-go-related gene (hERG) potassium channel (Q12809 whole entry, looked up): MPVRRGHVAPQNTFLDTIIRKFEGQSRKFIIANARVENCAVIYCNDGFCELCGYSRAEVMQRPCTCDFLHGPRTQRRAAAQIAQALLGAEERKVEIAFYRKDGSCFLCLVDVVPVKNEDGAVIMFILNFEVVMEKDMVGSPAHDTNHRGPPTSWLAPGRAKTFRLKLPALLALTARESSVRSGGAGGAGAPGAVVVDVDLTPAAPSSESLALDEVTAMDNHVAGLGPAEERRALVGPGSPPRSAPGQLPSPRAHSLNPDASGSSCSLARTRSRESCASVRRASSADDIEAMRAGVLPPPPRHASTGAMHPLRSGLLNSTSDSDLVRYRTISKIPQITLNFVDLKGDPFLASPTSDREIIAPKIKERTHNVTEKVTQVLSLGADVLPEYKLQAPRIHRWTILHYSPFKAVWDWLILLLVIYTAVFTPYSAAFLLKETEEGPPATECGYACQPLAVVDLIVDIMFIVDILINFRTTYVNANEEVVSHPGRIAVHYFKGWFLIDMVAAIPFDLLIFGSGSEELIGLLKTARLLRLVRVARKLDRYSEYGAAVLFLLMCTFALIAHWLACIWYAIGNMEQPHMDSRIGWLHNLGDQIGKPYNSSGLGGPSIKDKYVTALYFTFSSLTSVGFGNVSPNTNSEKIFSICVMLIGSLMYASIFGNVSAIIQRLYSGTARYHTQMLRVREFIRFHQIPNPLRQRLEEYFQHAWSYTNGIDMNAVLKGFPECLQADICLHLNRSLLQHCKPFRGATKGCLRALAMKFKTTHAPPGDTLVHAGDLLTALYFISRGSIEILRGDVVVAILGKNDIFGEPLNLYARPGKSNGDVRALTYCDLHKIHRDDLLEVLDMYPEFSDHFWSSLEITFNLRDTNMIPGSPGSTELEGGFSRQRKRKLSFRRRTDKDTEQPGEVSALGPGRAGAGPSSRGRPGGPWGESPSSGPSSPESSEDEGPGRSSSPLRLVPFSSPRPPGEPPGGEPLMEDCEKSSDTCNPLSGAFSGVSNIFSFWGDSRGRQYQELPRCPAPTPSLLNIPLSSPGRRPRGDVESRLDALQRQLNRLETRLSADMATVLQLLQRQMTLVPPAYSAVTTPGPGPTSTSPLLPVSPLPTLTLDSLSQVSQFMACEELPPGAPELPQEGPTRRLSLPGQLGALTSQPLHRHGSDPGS
Consider `CN1CCc2c1nc1ccccc1c2NC(=O)CN1CCCC1`, for which the “hERG current change (%, negative = inhibition) at 10uM” value is recorded as -1.61%.
With `CCN1CCN(CC(=O)N2N=C(c3cccs3)CC2c2ccc(OC)cc2)C(=O)C1=O` (centres unmarked), the “hERG current change (%, negative = inhibition) at 10uM” value is reported as -8.83%.
Next, `Fc1ccc2[nH]c3c(NCc4ccccc4)ncnc3c2c1`: 10.5%.
Under `O=C(NC1CCN(Cc2ccccc2)CC1)C(NS(=O)(=O)c1cccc2nsnc12)c1ccccc1` (centres unmarked) stands -44.6%; under `O=C(C[n+]1cccc2ccccc21)c1ccc(Br)cc1.[Br-]`, -45.1%; under `C[N+]1(CC(O)COc2ccccc2)CCN(C(=O)c2ccc([N+](=O)[O-])cc2)CC1.[I-]` (centres unmarked), -9.95%.
Take `Brc1cccc(-c2nnc3sc(CNCc4ccco4)cn23)c1`: the “hERG current change (%, negative = inhibition) at 10uM” value is -60.3%.
Under `CCN(CC)Cc1c(C(=O)N/N=C/c2cccnc2)nnn1-c1nonc1N` stands -10.9%; under `COC(=O)C(NC(=O)c1ccc(Cl)cc1)(Nc1nc(C)cs1)C(F)(F)F` (centres unmarked), -8.63%; under `CCn1nc(NC(=O)c2ccco2)c2cc3ccccc3nc21`, -0.887%.
Next, `CCOC(=O)C1CCCN(C(=O)c2ccc3nc(-c4cccc(OC)c4)oc3c2)C1` (centres unmarked): -28.6%; `O=C1CC(N2CCC(c3nc4ccccc4o3)CC2)C(=O)N1c1ccc(Cl)c(C(F)(F)F)c1` (centres unmarked): 6.87%.
Next, `Cc1cc(NNC(=O)Nc2cccc(Cl)c2)nc2c1c(C)nn2C`: 3.56%; `CCCC(c1nnnn1Cc1ccc(F)cc1)N1CCN(CC)CC1` (centres unmarked): -53%; `C=CCNc1nc2c(c(=O)[nH]c(=O)n2C)n1CCCCC`: -12.1%.
Regarding `COc1ccc(CN(Cc2ccccn2)S(=O)(=O)c2ccc(-n3cnnn3)cc2)cc1`, the “hERG current change (%, negative = inhibition) at 10uM” value is -72.7%.
Next, `O=C1CCCC2=C1C(c1ccncc1)Nc1ccccc1N2` (centres unmarked): 10.2%; `COc1cc(Cl)c([C@@H]2C[C@H]3CN(c4ccccc4)C(=O)[C@]34CCCN24)cc1OC`: -70.9%; `C/C(=N/NC(=O)c1ccncc1)c1ccc(NC(=O)c2ccccc2)cc1`: 7.92%.
Next, `O=C(/C=C/c1ccccc1Cl)Nc1ccc(-c2nnc3n2CCCCC3)cc1`: -6.47%.
Turning to `CCC(CC)C(=O)OCC(=O)Nc1cccc(S(=O)(=O)N(C)c2ccccc2)c1`, the “hERG current change (%, negative = inhibition) at 10uM” value was found to be 14.3%.
As for `C=CCSc1nc2c(c(-c3ccsc3)c1C#N)CN(C)CC2`, the “hERG current change (%, negative = inhibition) at 10uM” value is on record as -65.2%.
As for `NS(=O)(=O)c1cc(C(=O)NC2CCSc3ccccc32)ccc1Cl` (centres unmarked), the “hERG current change (%, negative = inhibition) at 10uM” value is 7.27%.
Next, `Cn1cc(-c2nnnn2-c2ccc(Cl)cc2)c(C(F)(F)F)n1`: -4.49%.
Next, `CCN1CCN(c2ccc(S(=O)(=O)N3CCOCC3)cc2NC(=O)c2ccccc2SC)CC1`: -60.1%.
Next, `COCCCn1c(SCCc2ccccc2)nc2cc(OC)c(OC)cc2c1=N`: -12.7%; `CCC1CCCCN1CCCNC(=O)c1ccc2c(c1)c(C)c(C)n2C` (centres unmarked): -35%.
Turning to `COc1ccc(N2CCN(C(c3cccs3)C(C)NS(C)(=O)=O)CC2)cc1` (centres unmarked), the “hERG current change (%, negative = inhibition) at 10uM” value is given as 7.84%.
Under `CCOC(=O)Cn1c(=O)c2c(nc(N3CCCCC3)n2Cc2ccccc2)n(C)c1=O` stands -40.4%.
